Test results taken from PubChem BioAssay AID1259336 (Sattelle Laboratory, UCL Respiratory, Division of Medicine, …, 2017).
Unmarked numbers belong to inactive results. Activity calls are given as the source filed them. Rule as the data show it: active = log2 fold change growth below about -1.8; inactive = the rest.

Test: C. elegans growth inhibition, whole organism, log2 fold change (AID 1259336);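 also: growth scored by imaging after five days at 20 °C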
Details: anthelmintic screen, stronger effect = lower value

SMILES | log2 fold change growth
O=C(NCCN1CCCC1)c1cc(NCCN2CCOCC2)nc2ccc(Cl)cc12 | 0.29
CC(=O)NC[C@H]1CN(c2ccc(-c3ccc(CO)cc3)c(F)c2)C(=O)O1 | 0.592
Cc1ccc(Oc2ccc(NC(=O)CNc3ccccc3N3CCCC3=O)cc2)cc1 | 0.0475
COc1ccc(Cl)cc1NC(=O)CN(C)C(=O)c1cnn(-c2ccccc2)n1 | -0.154
CN1CCN(CCCOc2ncc(Nc3ncc(-c4ccc(C(F)(F)F)c(F)c4)nc3C(N)=O)cn2)CC1 | -0.568
CC(C)(C)c1cc(C(=O)N2CCN(c3nccnc3C#N)CC2)n(Cc2ccccc2)n1 | -0.0659
COc1cccc(-c2cc3c(Nc4cccnc4)nccc3[nH]2)c1 | 0.319
CNC(=O)[C@@H]1Cc2c([nH]c3cc(Cl)ccc23)C2(CCN(CCc3ccccc3)CC2)N1 | 0.551
Cc1ccc(-c2cc(C(=O)Nc3cccnc3)c3cc(Br)ccc3n2)cc1 | -0.0922
CN(C(=O)c1cc2c(-c3cncnc3)cccc2[nH]1)c1ccccc1 | -0.492
O=C([C@H](Cc1c[nH]c2ccccc12)NS(=O)(=O)c1ccc(Cl)cc1)N1CCCCC1 | -0.129
CC(C)n1ncc2c(C(=O)NC[C@@H](c3cccs3)N3CCOCC3)cc(-c3ccccc3)nc21 | -2.7 (active)
CC(C)(C)CN1C(=O)C(c2ccccc2)(c2ccccc2)N=C1N | -5.48 (active)
Cc1[nH]c2ccccc2c1[C@H](c1cccs1)N1CCN(C)CC1 | -0.0891
